{"source": "the supplement of paper PMC4380459"}
{"system": "tubulin (bovine brain)", "experiment": "tubulin polymerization end-point dOD, fold change relative to DMSO vehicle; higher = more polymerization (stabilization)", "details": "50 µM; 60 min; 37 °C", "procedure,_shortened": "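Using the Cytoskeleton HTS-Tubulin polymerization kit, 4 mg/ml bovine brain tubulin in G-PEM buffer (PIPES pH 6.9, MgCl2, EGTA, GTP) was combined on ice in 384-well plates with compound at a final 50 μM in 0.5% DMSO. After warming to 37°C in a Tecan reader, the plates were read at 340 nm once a minute for 1 hour. Values give the end-point change in optical density as percent fold change over DMSO vehicle, normalized per run with the means and standard deviations of DMSO and reference-control wells.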", "units": {"tubulin polymerization end-point dOD": "%"}}
{"compound": "O=C(Nc1ccc2c(c1)OCCO2)C(=O)Nc1cccc2ncccc12", "tubulin polymerization end-point dOD": -9.86}
{"compound": "Cc1cc(C(=O)Nc2nc3cc4c(cc3s2)OCCO4)c2c(C)nn(C)c2n1", "tubulin polymerization end-point dOD": 28.4}
{"compound": "N#Cc1ccc(Cc2cnc(NC(=O)c3ccc4ncsc4c3)s2)cc1", "tubulin polymerization end-point dOD": -40.1}
{"compound": "CCc1ccc2nc(SCC(=O)Nc3cc(C)ccc3C)c(C#N)cc2c1", "tubulin polymerization end-point dOD": -12.2}
{"compound": "c1ccc(CCc2nc3c4ccccc4ncn3n2)cc1", "tubulin polymerization end-point dOD": -31.9}
{"compound": "Cc1cc2cc3c(cc2nc1SCC(=O)Nc1ccccc1Br)OCO3", "tubulin polymerization end-point dOD": -1.3}
{"compound": "COc1ccc(Cl)cc1NC(=O)C1CCCN1C(=O)Nc1ccccc1OC", "note": "(centres undefined)", "tubulin polymerization end-point dOD": -2.01}
{"compound": "COc1ccccc1-n1c(SCC(=O)Nc2nccs2)nnc1-c1cccnc1", "tubulin polymerization end-point dOD": 5.05}
{"compound": "Cc1ccc(C(=O)Nc2nc3ccc(Cl)cc3s2)cn1", "tubulin polymerization end-point dOD": -82.9}
{"compound": "CCc1noc(CSc2ncnc3scc(-c4ccc(C)cc4)c23)n1", "tubulin polymerization end-point dOD": 30.2}
{"compound": "Cc1cc2cc3c(cc2nc1SCC(=O)NC(C)(C)C)CCC3", "tubulin polymerization end-point dOD": 63.4}
{"compound": "Cc1cc2nc(/C=C/c3cccs3)sc2cc1C", "tubulin polymerization end-point dOD": 43.1}
{"compound": "COc1ccc2cc(CN(Cc3ccccc3Cl)C(=O)Nc3ccccc3OC)c(=O)[nH]c2c1", "tubulin polymerization end-point dOD": -4.53}
{"compound": "COc1ccc(C)cc1NC(=O)CSc1nc2ccc(C(C)C)cc2cc1C#N", "tubulin polymerization end-point dOD": -41.3}
{"compound": "C/C(=N\\Nc1cc(-c2ccccc2)nc(C)n1)c1ccc(C)cc1", "tubulin polymerization end-point dOD": -7.02}
{"compound": "COc1cc(C2NC(=O)c3ccccc3N2)cc2c1OCO2", "note": "(centres undefined)", "tubulin polymerization end-point dOD": -31.5}
{"compound": "COc1cc2c(cc1OC)C(c1cccs1)[NH+](CC(O)c1ccccc1)CC2", "note": "(centres undefined)", "tubulin polymerization end-point dOD": -40.4}
{"compound": "Clc1ccc2sc(/C=C/c3cccnc3)nc2c1", "tubulin polymerization end-point dOD": 47.1}
{"compound": "CC(=O)N1c2ccc(NC(=O)c3cc4cccc(C)c4nc3C)cc2CC1C", "note": "(centres undefined)", "tubulin polymerization end-point dOD": 0.65}
{"compound": "COc1ccc(CNc2c(-c3ccccc3O)nc3cnccn23)cc1", "tubulin polymerization end-point dOD": 0.31}
{"compound": "O=c1[nH]c(/C=C\\c2ccccc2)nc2ccccc12", "tubulin polymerization end-point dOD": 40.5}
{"compound": "COc1ccc(OC)c(NC(=O)CSc2nc3ccc(OC)cc3cc2C)c1", "tubulin polymerization end-point dOD": -30.7}
{"compound": "C/C(=N\\NC(=O)c1cccc(F)c1)c1ccc(Br)s1", "tubulin polymerization end-point dOD": 9.02}
{"compound": "Nc1nc(SCC(=O)NC2CCCCC2)nc2sc3c(c12)CCCC3", "tubulin polymerization end-point dOD": -12}
{"compound": "Cc1ccc2cc(C#N)c(SCC(=O)c3ccccc3)nc2c1", "tubulin polymerization end-point dOD": -46.9}
{"compound": "COc1ccc(/C=N/NC(=O)c2cccc(F)c2)cc1I", "tubulin polymerization end-point dOD": 10.5}
{"compound": "CC(C)n1ncc2cc(C(=O)Nc3cccc4c3CCCC4)cnc21", "tubulin polymerization end-point dOD": -23.5}
{"compound": "Cc1cc(N2CCN(C(=O)c3c[nH]nc3-c3ccccc3)CC2)nc(C(C)C)n1", "tubulin polymerization end-point dOD": -15.2}
{"compound": "N#Cc1ccsc1NC(=O)C1COc2ccccc2C1", "note": "(centres undefined)", "tubulin polymerization end-point dOD": -10.4}
